Compounds with a hit are over-represented: about 3.3% of the library has one in this group of screens.
DRD3 antagonist: qHTS of D3 Dopamine Receptor Antagonist: qHTS; D(3) dopamine receptor (Homo sapiens), P35462; D3R cells, DiscoveRx beta-arrestin luminescence, antagonist mode; hits give low values; max response, negative = inhibition, %; actives 2.5% (n = 360,000); in the data active = max response below about -50%; inconclusive = no clear call, values can overlap the other calls; also: % is scaled to controls: 0 for no effect and ±100 for the full control effect
Target sequence (P35462 whole entry, looked up): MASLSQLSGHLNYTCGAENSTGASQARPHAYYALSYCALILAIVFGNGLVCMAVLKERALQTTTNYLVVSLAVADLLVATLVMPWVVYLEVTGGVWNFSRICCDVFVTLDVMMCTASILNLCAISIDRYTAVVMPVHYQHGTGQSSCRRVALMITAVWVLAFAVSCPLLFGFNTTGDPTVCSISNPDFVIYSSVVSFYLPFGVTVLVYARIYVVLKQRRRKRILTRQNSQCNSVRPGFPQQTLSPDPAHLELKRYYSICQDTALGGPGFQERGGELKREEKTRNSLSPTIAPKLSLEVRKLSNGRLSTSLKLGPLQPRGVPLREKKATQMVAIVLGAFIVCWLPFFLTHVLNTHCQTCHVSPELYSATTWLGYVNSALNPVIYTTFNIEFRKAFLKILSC
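Cells expressing the human receptor were seeded at 1500 cells/well, incubated overnight at 37 degrees C in 5% CO2, then exposed to library compounds with dopamine controls for 90 minutes at 37 degrees C before luminescent detection.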
DRD3 agonist: qHTS of D3 Dopamine Receptor Agonist: qHTS; D(3) dopamine receptor (Homo sapiens), P35462; D3R DiscoveRx beta-arrestin cells, luminescence, 90 min; max activation, %; actives 0.58% (n = 410,000); AID 652048, 2013; in the data active = max activation above about 30%; also: 0% is about no effect
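Cells at 1500/well, incubated overnight, then treated with pinned compounds (dopamine as control) for 90 min at 37 degrees C. DiscoveRx reagent added for 30 - 60 minutes at room temperature; luminescence read.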
PI4K2A inh: qHTS for small molecular inhibitors of PI4K2A | Phosphatidylinositol 4-kinase type 2-alpha (Homo sapiens), Q9BTU6 | purified PI4K2A, ADP-Glo luminescence, 1 h; hits give low values | activity change, negative = inhibition, % at 76.9 µM | actives 0.13% (n = 420,000) | AID 1346378, 2018; in the data active = activity change below about -50%; inconclusive = mostly about -30% to -49%;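 also: -100% = wells without enzyme as full effect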
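Compounds are screened against recombinant PI4K2A using PI as substrate and ATP, the latter dispensed at 300 microM. Reactions run one hour at ambient temperature before ADP-Glo detection; full inhibition defined by wells lacking enzyme.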
PI5P4Ka inh: qHTS for Inhibitors of phosphatidylinositol 5-phosphate 4-kinase (PI5P4K). actives 1.2% (n = 330,000). PI5P4Kalpha enzyme, ADP-Glo luminescence, 60 min; hits give low values. max response, %. Phosphatidylinositol 5-phosphate 4-kinase type-2 alpha (Homo sapiens), P48426; active = max response of -50% or lower; inconclusive = between -30% and -50%; inactive = -30% or higher; also: value at the top dose of about 77 µM; % is scaled to controls: 0 for no effect and ±100 for the full control effect
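Single end-point luminescence (ADP-Glo) quantified ADP from PI5P4Kalpha turnover; ATP 5 microM final, 1 h at RT, 0.1% CHAPS and 0.28 mM EGTA in HEPES pH 7.4.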
LDHA block: qHTS assay for inhibitors of human lactate dehydrogenase | L-lactate dehydrogenase A chain (Homo sapiens), P00338 | purified LDHA, NADH/diaphorase-resazurin fluorescence; hits give low values | activity change, % (values are at about 110 or 230 µM) | actives 0.15% (n = 480,000) | AID 1347041, 2019; in the data active = activity change below about -30%; inconclusive = mostly about -25% to -30%;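 also: plate controls were DMSO wells for no effect and wells without enzyme for full effect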
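Remaining NADH was detected by diaphorase (0.133 mg/mL) converting 37 µM resazurin to fluorescent resorufin, read at 0 and 20 minutes. The preceding 5-minute room-temperature reaction used 2 nM LDHA, 0.2 mM sodium pyruvate and 0.06 mM NADH at pH 7.4.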
* = called active by the depositor; u = inconclusive; x = no result given.

SMILES	DRD3 antagonist	DRD3 agonist	PI4K2A inh	PI5P4Ka inh	LDHA block
Cc1cc(SCc2cccc([N+](=O)[O-])c2)nc(=O)[nH]1	-10	-2	-6	u	-5
COc1ccc(C2CC(=O)N3CN(c4ccc(C)c(Cl)c4)CSC3=C2C#N)cc1 (stereo not given)	-12	5	-6	-69*	1
CCCN1CCC(=O)N([C@H](COc2ccccc2)c2ccccc2)CC1	-104*	-74	2	-9	1
COc1ccc(NC(=O)Cc2ccccc2F)cc1S(=O)(=O)Nc1ccc(Cl)cc1	x	x	x	x	-13
O=C1/C(=C\c2ccc(Br)cc2)SC(=S)N1NS(=O)(=O)c1ccccc1	6	-3	6	-56*	-2
COc1ccc(-c2csc(-c3nc(-c4cc(C)ccc4C)cs3)n2)cc1	x	x	x	x	1
CCCC1CCC(c2ccc(C#N)c(=O)[nH]2)CC1 (stereo not given)	x	x	x	x	1
Cc1ccc(S(=O)(=O)N2C(=O)CCC2C(=O)Nc2ccc3c(c2)OCCO3)cc1 (stereo not given)	-65*	-6	2	0	0
N#C/C(=C1\SCC(c2ccccc2Cl)S1)n1ccnc1 (stereo not given)	x	10	-3	x	x
CC(C)Sc1ccccc1C(N)=O	x	x	x	x	-1
CCNCCC(=O)N1c2ccccc2Sc2ccc(C(F)(F)F)cc21	-70*	-11	-1	1	-3
Cc1ccc(/C=C/C(=O)Nc2nccs2)o1	10	-2	-2	-5	23
Cc1c(Br)c2ccccc2n1CC(=O)N(C)C	x	x	x	x	4
C=CCc1cc(Cl)ccc1OCCN(C)C	-55*	-55	15	x	-18
COCCNC(=O)c1noc2c1CCc1cc(OC)ccc1-2	u	11	1	x	-3
COC(=O)c1ccc(Oc2c(C)oc3cc(OC(=O)c4ccc(F)cc4)ccc3c2=O)cc1	x	x	x	x	0
Cc1nc(Nc2ccccc2)c2oc3ccc(Cl)cc3c2n1	-6	93*	-7	1	-6
Cc1ccc(-n2nnnc2SCc2nc(N)c3ccccc3n2)cc1	x	x	x	x	-7
O=C(c1cc2ccccc2o1)N1CCOCC1	2	3	2	1	-8
CN(Cc1ccccc1)C(=O)c1csc([C@@H]2C[C@H](O)[C@@H](CO)O2)n1	0	-7	1	0	-7
Clc1ccccc1OCCN1CCCCC1	-80*	-22	2	x	-13
CC(=O)CCC(=O)CNC(=O)CC[C@H]1O[C@@H](n2ccc(=O)[nH]c2=O)[C@H](O)[C@@H]1O	0	-3	5	19	-9
COc1ccc(CN2CCN(Cc3ccco3)CC2)cc1OC	-4	-13	4	0	-34*
CCOC(=O)C1CCN(Cc2cn[nH]c2-c2ccc(C)cc2)CC1	7	-5	4	x	0
CCN(CC)S(=O)(=O)c1ccc(/C=C/C(=O)OCC(=O)NCc2ccco2)cc1	8	3	-19	-57*	1
COc1cccc(/C=N/Nc2nc(Nc3ccccc3)nc(-n3nc(C)cc3C)n2)c1O	-141*	-46	2	-26	5
O=C(O)c1ccc(-c2ccc(/C=c3/sc4nc5ccccc5n4c3=O)o2)cc1Cl	0	-7	-3	-64*	-3
CCOC(=O)/C(=C/c1ccc(OC)c(Br)c1)c1nccn1C	x	x	x	x	13
O=C(OCc1ccccc1)c1ccc(NCc2cc(O)ccc2O)cc1	-68*	-8	-2	u	24
O=C(O)COCCN1CCN(C(c2ccccc2)c2ccc(Cl)cc2)CC1 (stereo not given)	x	x	-7	-5	-4

Screening results: PubChem BioAssay, National Center for Advancing Translational Sciences (NCATS)
